IDE exosite inh – exo-site inhibitors of human IDE, primary screen, biochemical, fluorescence anisotropy, probe displacement. 6.3% of 17,000 active. purified IDE, FL-6b probe fluorescence polarization; hits give low values. z-score at 20 µM;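 active = z-score of -3 or lower, meaning strong loss of probe binding signal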;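 note: His-tagged human IDE residues 42-1019 made in E. coli with 30 nM FL-6b probe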
Numbers without * were called inactive. The entries come from a sample that favours hits as a whole.

SMILES	IDE exosite inh
O=C(C1CCOCC1)N1CC(=O)N2[C@H](C1)[C@H](c1ccc(/C=C/c3ccccc3)cc1)[C@@H]2CO	-3.3*
COCC(=O)N(C[C@@H]1N[C@@H](CO)[C@@H]1c1ccc(-c2ccccc2)cc1)C(C)C	0.71
CN(C)C(=O)c1ccc(-c2ccc(C3[C@@H]4CN(C(=O)c5cnccn5)C[C@H]3N4)cc2)cc1 (stereo not given in full)	2.2
CCS(=O)(=O)N(C)C[C@@H]1N[C@H](CO)[C@@H]1c1ccc(C2=CCCCC2)cc1	-0.4
COCC(=O)N1CCCCN2[C@H](C1)[C@H](c1ccc(-c3ccccc3)cc1)[C@@H]2CO	-0.42
C[C@H](O)C#Cc1ccc([C@H]2[C@H]3CN(C(=O)c4ccncc4)CCCCN3[C@H]2CO)cc1	-0.9
Cc1ccc(-c2ccc([C@H]3[C@H]4CN(C(=O)NC(C)C)CC(=O)N4[C@H]3CO)cc2)cc1	-0.62
O=C(CN1CCOCC1)N[C@@H]1CC[C@H](CCn2cc(C3CC3)nn2)O[C@@H]1CO	0.45
COCC(=O)N1CC(=O)N2[C@H](CO)[C@H](c3ccc(C#CC4CCCCC4)cc3)[C@H]2C1	0.97
COc1ccccc1-c1ccccc1[C@H]1[C@@H](CO)N(C(=O)C2CCC2)[C@H]1C#N	2.7
Cc1ccc(-c2ccc([C@H]3[C@@H](CO)N4C(=O)CN(C(=O)c5cccnc5)C[C@H]34)cc2)cc1	-3.1*
N#C[C@@H]1N[C@@H](CO)[C@@H]1c1ccc(C#Cc2ccc(F)cc2)cc1	3.1
OC[C@H]1[C@@H](c2ccc(-c3cccc(F)c3)cc2)[C@@H]2CN(Cc3cncnc3)CCCCN12	0.014
C[C@@H]1CCCCO[C@@H](CN(C)C(=O)Nc2ccc3c(c2)OCO3)[C@@H](C)CN([C@H](C)CO)C(=O)c2cc(NS(=O)(=O)c3ccc(F)cc3)ccc2O1	1.1
CN(C)CC(=O)N1[C@H](C#N)[C@@H](c2ccc(-c3ccc(C(=O)N(C)C)cc3)cc2)[C@@H]1CO	1.7
O=S(=O)(c1cccs1)N1CCCCN2[C@@H](CO)[C@@H](c3ccc(C4=CCCC4)cc3)[C@@H]2C1	0.37
N#C[C@H]1[C@@H](c2ccccc2)[C@@H](CO)N1S(=O)(=O)Cc1ccccc1	4.8
C[C@H](NC(=O)C[C@@H]1CC[C@H]2[C@@H](COC[C@@H](O)CN2C(=O)Nc2cccc(Cl)c2)O1)c1ccccc1	1.3
CCC(=O)N1[C@H](CO)[C@H](c2ccccc2)[C@H]1CNC(=O)CN1CCOCC1	3.5
OC[C@H]1[C@H](c2ccc(C#CC3(O)CCCC3)cc2)[C@H]2CN(Cc3cncnc3)CCCCN21	0.53
CCC(=O)N1CCCCN2[C@H](CO)[C@@H](c3ccc(C#Cc4ccccc4)cc3)[C@@H]2C1	-9.2*
CC(C)NC(=O)N1CCCCN2[C@@H](CO)[C@@H](c3ccc(C#C[C@H](C)O)cc3)[C@@H]2C1	0.3
O=C(Cc1ccccn1)N1CC(=O)N2[C@H](C1)[C@@H](c1ccc(C#CC3CC3)cc1)[C@@H]2CO	-3.1*
COCC(=O)N1CCCCN2[C@H](CO)[C@H](c3ccc(C#Cc4cccnc4)cc3)[C@H]2C1	2.6
O=C(c1cccnc1)N1CC(=O)N2[C@H](CO)[C@H](c3ccc(-c4ccc(F)cc4)cc3)[C@H]2C1	2
SMILES	IDE exosite inh
O=C(Cc1cccnc1)N1CC(=O)N2[C@H](CO)[C@@H](c3ccc(-c4cccc(F)c4)cc3)[C@@H]2C1	-3.4*
COc1cccc(-c2ccc([C@@H]3[C@@H](CO)N4CCCCN(CC5CC5)C[C@H]34)cc2)c1	-1.8
COc1ccc(C#Cc2ccc([C@H]3[C@H]4CN(C(=O)c5ccc(F)cc5)CC(=O)N4[C@H]3CO)cc2)cc1	0.98
Cc1ccccc1-c1ccc([C@H]2[C@@H](CO)N3CCCCN(C(=O)CN4CCOCC4)C[C@@H]23)cc1	0.13
CO[C@@H](CN(C)C(=O)Nc1ccc(Cl)cc1)[C@@H](C)CN(Cc1ccccc1Cl)[C@@H](C)CO	0.88
COc1ccccc1S(=O)(=O)N1CC[C@@H]2[C@H]1c1cc(-c3ccc(C#N)cc3)ccc1N[C@@H]2CO	1.1
Cc1cccc(S(=O)(=O)N2CCCCN3[C@@H](CO)[C@H](c4ccc(-c5ccncc5)cc4)[C@@H]3C2)c1	1.6
Cc1ccccc1-c1ccc([C@H]2[C@H]3CN(C(=O)c4cccnc4)CC(=O)N3[C@H]2CO)cc1	-2
N#C[C@H]1[C@@H](c2ccc(-c3ccccc3)cc2)[C@H](CO)N1C(=O)Cc1ccccc1	-0.42
COCC(=O)N1CC(=O)N2[C@H](CO)[C@H](c3ccc(Br)cc3)[C@@H]2C1	2.5
CCS(=O)(=O)N1CCCCN2[C@H](CO)[C@H](c3ccc(C#Cc4ccccc4OC)cc3)[C@@H]2C1	-8.2*
O=C(C1CCC1)N1C[C@@H]2N[C@H](C1)C2c1ccc(/C=C/c2ccccc2)cc1 (stereo not given in full)	-1.7
N#C[C@H]1[C@@H](c2ccccc2-c2ccccc2F)[C@H](CO)N1C(=O)C1CCOCC1	-0.42
O=C(C1CCOCC1)N1CC(=O)N2[C@H](CO)[C@@H](c3ccc(C#Cc4cccc(F)c4)cc3)[C@@H]2C1	-10*
O=C(NC[C@H]1N[C@@H](CO)[C@H]1c1ccc(-c2ccccc2F)cc1)c1ccccn1	-2.5
Cc1ccccc1S(=O)(=O)N1[C@H](C#N)[C@@H](c2ccccc2-c2cccc(F)c2)[C@@H]1CO	-0.73
O=C(Nc1ccccc1)N1CCCCN2[C@H](CO)[C@@H](c3ccc(C#Cc4ccccn4)cc3)[C@@H]2C1	-0.6
C[C@H](CO)N1C[C@H](C)[C@H](CN(C)Cc2ccc(Oc3ccccc3)cc2)Oc2ccc(N(C)C)cc2C1=O	-4.2*
COCC#Cc1ccc([C@H]2[C@H]3CN(C(=O)COC)CCCCN3[C@H]2CO)cc1	2.4
O=C(C[C@H]1CC[C@@H]2[C@H](COC[C@H](O)CN2Cc2ccc3c(c2)OCO3)O1)N1CCCCC1	-1.3
O=S(=O)(Cc1ccccc1)N1CCCCN2[C@H](CO)[C@H](c3ccc(C#Cc4ccccc4)cc3)[C@@H]2C1	3.7
COCC#Cc1ccc([C@H]2[C@@H](CO)N3C(=O)CN(C(=O)C4CC4)C[C@H]23)cc1	2.1
CCC(=O)N1CC(=O)N2[C@H](CO)[C@@H](c3ccc(C#Cc4cccc(OC)c4)cc3)[C@H]2C1	-4.2*
C[C@@H](O)C#Cc1ccc([C@H]2[C@@H](CO)N3CCCCN(C(=O)Nc4ccccc4)C[C@@H]23)cc1	3
COc1cccc(-c2ccc([C@H]3[C@@H](CO)N4CCCCN(Cc5cncnc5)C[C@H]34)cc2)c1	-6.6*
SMILES	IDE exosite inh
COCC(=O)Nc1ccc2c(c1)OC[C@H](C)N(C)C[C@@H](C)[C@H](OC)CN(C)C2=O	0.27
O=C(Nc1ccc(F)cc1)N1CC(=O)N2[C@H](C1)[C@H](c1ccc(Br)cc1)[C@@H]2CO	-0.64
CN1CCCCN2[C@H](CO)[C@@H](c3ccc(-c4ccccc4)cc3)[C@@H]2C1	0.92
CN1C(=O)c2cc(NC(=O)c3cccc(C(F)(F)F)c3)ccc2OC[C@H]2O[C@H](CC(=O)NCCN3CCCC3)CC[C@@H]21	-0.15
CC(C)NC(=O)N1CCCCN2[C@@H](CO)[C@@H](c3ccc(C#CC4CC4)cc3)[C@@H]2C1	-1.1
O=C(CC1CC1)N1CC(=O)N2[C@H](C1)[C@H](c1ccc(-c3ccccc3)cc1)[C@@H]2CO	-5.1*
CCCC#Cc1ccc([C@@H]2[C@@H](CO)N3C(=O)CN(C(=O)Nc4ccccc4F)C[C@@H]23)cc1	1.9
CO[C@H]1CN(C)C(=O)c2ccc(NC(=O)Nc3ccccc3F)cc2OC[C@@H](C)N(CC2CC2)C[C@H]1C	-0.2
CCc1sc(N2[C@H](C#N)[C@H](c3ccccc3-c3ccccc3)[C@H]2CO)nc1C	-0.55

Source: PubChem
